Measured values taken from PubChem BioAssay (EPA / NIEHS).
Active and inactive are the calls of the source. How the source made its calls: active means hit-call score of the fitted dose curve at least 0.9, where 1 is the maximum; inactive means score below 0.9.

test: ATG_Oct_MLP_CIS: Attagene CIS-FACTORIAL HepG2 Assay for human Octamer-Binding Transcription Factor (Oct) (AID 2282993); conditions: HepG2 Attagene cis-factorial Oct reporter, mRNA; actives raise or lower the signal
Method: ATG_CIS is a cell-based, multiplexed-readout assay that uses HepG2, a human liver cell line, with measurements taken at 24 hours after chemical dosing in a 24-well plate.ATG_Oct_MLP_CIS is one of 52 assay component(s) measured or calculated from the ATG_CIS assay. It is designed to make measurements of mRNA induction, a form of inducible reporter, as detected with fluorescence intensity signals by Reverse transcription polymerase chain reaction (RT-PCR) and Capillary electrophoresis technology.Data from the assay component ATG_Oct_MLP_CIS was analyzed into 1 assay endpoint. This assay endpoint, ATG_Oct_MLP_CIS, was analyzed with bidirectional fitting relative to DMSO as the negative control and baseline of activity. Using a type of inducible reporter, measures of mRNA for gain or loss-of-signal activity can be used to understand the reporter gene at the transcription factor-level as they relate to the gene POU2F1. Furthermore, this assay endpoint can be referred to as a primary readout, because this assay has produced multiple assay endpoints where this one serves a reporter gene function. To generalize the intended target to other relatable targets, this assay endpoint is annotated to the dna binding intended target family, where the subfamily is POU domain protein.
Human liver HepG2 cells are transiently transfected with multiple reporter transcription units (MRTUs) in 6-well plates using FuGene 6 reagent (Roche; 3 ml FuGene/1 mg DNA). The MRTU constructs are regulated by a cis-regulating element (promoter). […] A major difference between the CIS and TRANS system is that in CIS activities of endogenous TFs are measured, whereas the TRANS assay evaluates changes in activities of exogenous, chimeric NR-Gal4 proteins. […] At the end of 24 hour incubation, total RNA was isolated using TriZol reagent (Invitrogen). The isolated RNA is then reverse-transcribed using oligo(dT) primer and Mo-MLV reverse transcriptase (Invitrogen) with DNAse I (Ambion) treatment for 30 min. The one-tenth of the produced cDNA was amplified by PCR using Taq DNA polymerase (Invitrogen) and two reporter sequence-specific primers. The PCR products were fluorescently labeled by primer extension with 6-arboxyfluorescein (6-FAM) 5'-labeled reporter sequence-specific primer (2 min at 95 C, 20 s at 68 C and 10 min at 72 C) and these products were digested with 5U of HpaI (New England Biolabs) for 2h at 37 C. The fragments were purified using Qiaquick PCR columns (Qiagen), analyzed on an ABI 3130xL genetic analyzer (Applied Biosystems) with peak positions identified by using a set of X-rhodamine (ROX)-labeled MapMarker1000 molecular weight standards (BioVentures). The raw capillary electrophoresis data was processed using Attagraph software (Attagene).

Row | SMILES | outcome | AC50
1 | C[N+](C)(C)Cc1ccccc1 | inactive | –
2 | CC(C)CC(C)(c1ccc(O)cc1)c1ccc(O)cc1 | – | 17 µM (active)
3 | Clc1cnc(Oc2ccc(Oc3ncc(Cl)cc3Cl)cc2)c(Cl)c1 | inactive | –
4 | CNC(=O)CSP(=O)(OC)OC | inactive | –
5 | Cc1ccccc1OP(=O)(Oc1ccccc1)Oc1ccccc1 | inactive | –
6 | NC(=O)CCl | inactive | –
7 | O=C(Cc1ccccc1)OCCc1ccccc1 | inactive | –
8 | CC(F)(F)CC(F)(F)F | inactive | –
9 | C=CCN=C=S | inactive | –
10 | C=CCc1ccccc1O | inactive | –
11 | Nc1nc(=S)[nH][nH]1 | inactive | –
12 | CN(CCCC(O)c1cccnc1)N=O (stereo not given) | inactive | –
13 | C=CCOC(N)=O | inactive | –
14 | CCCSP(=S)(OCC)Oc1ccc(Cl)cc1Cl (stereo not given) | inactive | –
15 | Cc1cc(Cl)ccc1OCCCC(=O)O | inactive | –
16 | CC1CC(=O)O1 (stereo not given) | inactive | –
17 | C1CN2CCN1CC2 | inactive | –
18 | CCCCCCCCCCCCBr | inactive | –
19 | CC(=O)C(F)(F)C(F)(F)F | inactive | –
20 | Cc1ccc(OP(=O)(Oc2ccc(C)cc2C)Oc2ccc(C)cc2C)c(C)c1 | inactive | –

Row | SMILES | outcome | AC50
21 | Nc1nc(N)nc(Cl)n1 | inactive | –
22 | CC(O)(CS(=O)(=O)c1ccc(F)cc1)C(=O)Nc1ccc(C#N)c(C(F)(F)F)c1 (stereo not given) | – | 58 µM (active)
23 | N#Cc1ccc(Cl)cc1 | inactive | –
24 | Cc1cc(Cl)ccc1OC(C)C(=O)O (stereo not given) | inactive | –
25 | COc1ccccc1N | inactive | –
26 | CC(C)(c1ccc(O)c(-c2ccccc2)c1)c1ccc(O)c(-c2ccccc2)c1 | inactive | –
27 | O=[N+]([O-])c1cc([As](=O)(O)O)ccc1O | inactive | –
28 | CCC[CH2][Sn]([CH2]CCC)([CH2]CCC)[CH2]CCC | – | 11.1 µM (active)
29 | O=C(NC(=O)c1c(F)cccc1F)Nc1ccc(Cl)cc1 | inactive | –
30 | CCOP(=S)(OCC)SCSc1cc(Cl)ccc1Cl | inactive | –
31 | CC(C)O.CC(C)O.OCCN(CCO)CCO.OCCN(CCO)CCO.[Ti] | inactive | –
32 | ClCCN1CCOCC1 | inactive | –
33 | COP(=S)(OC)Oc1cc(Cl)c(I)cc1Cl | – | 30.7 µM (active)
34 | ClCCCCl | inactive | –
35 | O=NN1CCOCC1 | inactive | –
36 | O=C(O)c1cc(I)cc(I)c1I | inactive | –
37 | CN(C)c1ccc(N=O)cc1 | inactive | –
38 | CC(C)(COCC1CO1)COCC1CO1 (stereo not given) | inactive | –
39 | O=c1[nH]c2ccccc2n1C1CCN(CCCC(c2ccc(F)cc2)c2ccc(F)cc2)CC1 | inactive | –
40 | O=S(=O)(c1ccc(Cl)cc1)c1cc(Cl)c(Cl)cc1Cl | inactive | –
